hgDAF-12 ag – hgDAF-12 agonism, primary luciferase screen. HEK293 GAL4-hgDAF12 UAS-luciferase reporter, agonist luminescence; normalized to butyrate control. 1.8% of 370,000 active. AID 687014. activation, % at 6.8 µM;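 active means activation above a cutoff set at the mean of all screened compounds plus 3 SD, cut at about 10% in these data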
DAX1 inh-1 – inhibits human nuclear receptor DAX1 | P51843 | HEK293 Gal4-DAX1 luciferase reporter, luminescence | inhibition, % at 6.75 µM | 0.99% of 340,000 active | AID 504766;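 active means inhibition above the mean over all tested compounds plus 3 SD, cut at about 4.2% in these data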;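 further: inhibition shows as a rise in luminescence from relieved DAX1 repression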
hcDAF12 agonist – H. contortus DAF-12 activation, primary screen; AID 652067; 1.4% of 370,000 active; HEK293 hcDAF-12 lit1-tk-luc reporter, luminescence; 0% DMSO, 100% Δ7-dafachronic acid; activation, % at 6.8 µM;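 active means activation above the mean of all tested compounds plus 3 SD, cut at about 5.5% in these data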
ssDAF-12 act – activates DAF-12 receptor from parasite S. stercoralis. HEK293 ssDAF-12/GRIP1 lit1-tk-luc reporter, luminescence; % of 3 µM dafachronic acid response. activation, % at 6.8 µM. 1% of 370,000 active;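 active means activation above the mean over all tested compounds plus 3 SD, cut at about 0.9% in these data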
DAX1 inh-2 – blocks DAX1 repression of SF-1 activated StAR promoter; HEK293T StAR-luciferase reporter, SF-1/DAX-1 repression relief; inhibition, % at 6.8 µM; 1.1% of 370,000 active; AID 652010;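 active means inhibition above the mean over all tested compounds plus 3 SD, cut at about 3.6% in these data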;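 further: higher inhibition means more luminescence from relief of DAX-1 repression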
DAX1 conf – confirmation of human DAX1 (NR0B1) inhibitors | shares compounds with DAX1 inh-2 | HEK293T StAR-promoter luciferase reporter, SF-1/DAX-1 repression | inhibition, % at 6.8 µM | 87% of 2,400 active | AID 652134;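 active means inhibition above the average of every tested compound plus 3 SD, cut at about 3.8% in these data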;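 further: active compounds raise luminescence by relieving repression of the StAR reporter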
Target sequence (P51843 whole entry, looked up): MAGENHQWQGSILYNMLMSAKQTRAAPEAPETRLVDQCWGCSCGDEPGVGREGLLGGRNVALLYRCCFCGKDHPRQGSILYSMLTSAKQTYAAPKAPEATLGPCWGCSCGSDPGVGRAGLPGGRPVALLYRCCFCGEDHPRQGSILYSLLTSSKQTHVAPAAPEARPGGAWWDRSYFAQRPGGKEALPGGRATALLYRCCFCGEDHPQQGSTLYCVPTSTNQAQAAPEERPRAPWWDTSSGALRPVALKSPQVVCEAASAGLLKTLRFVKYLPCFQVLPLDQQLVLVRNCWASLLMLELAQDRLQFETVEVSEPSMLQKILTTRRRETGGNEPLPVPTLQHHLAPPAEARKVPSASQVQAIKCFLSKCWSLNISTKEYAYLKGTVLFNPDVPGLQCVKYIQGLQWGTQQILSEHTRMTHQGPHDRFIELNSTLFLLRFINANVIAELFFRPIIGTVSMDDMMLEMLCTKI
SF1 AF2mut Luc – counter-screen for DAX1 inhibitors: nonselective inhibitors with SF-1 AF2 mutant; shares compounds with DAX1 inh-2; HEK293 StAR-luciferase, luminescence; inhibition, % at 6.8 µM; 78% of 2,400 active;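 active means inhibition above the mean of all tested compounds plus 3 SD, cut at about 3% in these data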
Numbers stand for hits; – = inactive; · = no result given. Rows were chosen to be rich in hits. Some 4.1% of all compounds tested hit in one or more screens of this group.

SMILES	hgDAF-12 ag	DAX1 inh-1	hcDAF12 agonist	ssDAF-12 act	DAX1 inh-2	DAX1 conf	SF1 AF2mut Luc
CC(Nc1nc(-c2ccccc2O)nc2ccccc12)c1ccccc1 (stereo unspecified)	–	–	–	–	–	·	·
Cc1ccccc1C(=O)N1CCC(C(=O)Nc2nc3ccc(F)cc3s2)CC1	–	–	–	–	–	·	·
CCCCCC(=O)N1C[C@@H](n2cc(-c3ccc(F)cc3)nn2)[C@H](O)C[C@@H]1c1ccc(Cl)cc1	–	–	–	–	–	·	·
O=C(Nc1ccc2ncccc2c1)c1ccccc1	–	–	–	–	–	·	·
CCCN(CCC)C(=O)CC(c1ccccc1)c1ccco1 (stereo unspecified)	–	–	–	–	–	·	·
Nc1ccc(Cl)c(-c2nc3ncccc3o2)c1	–	–	–	–	–	·	·
O=C1C(C=NCc2ccncc2)=C(O)c2ccccc21	–	–	–	–	–	·	·
COc1ccccc1OCC(=O)NNC(=O)CSC(=S)N1CCCC1	–	–	–	–	5.1	–	–
O=C(Nc1ccccc1)c1ccc(NC(=O)C2CC2)cc1	–	–	–	–	6.5	7.7	5.2
Cc1nn(CC(=O)N2CCCC2)c(=O)c2cc3cc(F)ccc3n12	–	–	–	–	–	·	·
O=C(CSc1nnc(-c2ccncc2)o1)Nc1cc(F)ccc1F	12.6	–	–	–	4.9	5.2	5.9
CN1CCN(c2ccc(NC(=O)c3ccc(Br)o3)cc2)CC1	12	–	–	–	6.2	8.3	6.1
O=C(COc1ccc(Cl)cc1Cl)NC(=O)NC1CCCC1	12	–	–	–	5.0	4.1	–
C=CCSc1nnc(NC(=O)C2=COCCO2)s1	–	–	5.7	–	6.8	7.1	6.6
Cc1ccc(C(=O)NCC(=O)Nc2cc(C)ccn2)cc1	–	–	–	–	4.8	6.8	4.5
CC1CCCCN1C(=O)COC(=O)c1ccc(N2CCCC2=O)cc1 (stereo unspecified)	–	–	–	–	–	·	·
Cc1ccc(-c2c(C)sc(=NC(=O)c3ccco3)n2C)cc1	–	–	–	–	5.2	6.8	3.0
Cc1ccccc1OCC(=O)Nc1cccc(C(=O)O)c1	11	–	–	–	5.0	7.9	4.3
CCCCNc1ccc2c(c1)C1CC2CCN1C(=O)OCc1ccccc1 (stereo unspecified)	–	–	–	–	7.0	8.3	–
C/C(=N\Nc1ccc(C(=O)O)cc1)c1ccc(-n2ccnc2)cc1	12	–	–	–	6.8	8.3	5.3
O=C(Nc1nc(-c2cccs2)cs1)c1ccc(Cl)cc1	–	–	–	–	–	·	·
Cc1coc(C)c1C(=O)Nc1ccc2ccccc2c1	–	–	–	0.9	7.4	6.0	3.8
C[C@@H]1CN([C@H](C)CO)C(=O)c2cc(NS(=O)(=O)c3ccccc3)ccc2O[C@@H](C)CCCCO[C@@H]1CN(C)Cc1ccccc1	–	·	–	–	–	·	·
COc1ccc(C(CNC(=O)c2cc3c(s2)CCC(C)C3)N2CCCC2)cc1 (stereo unspecified)	–	–	–	–	5.8	5.8	3.0
Cc1n[nH]c2ccc([N+](=O)[O-])cc2c1=O	–	–	–	–	–	·	·
SMILES	hgDAF-12 ag	DAX1 inh-1	hcDAF12 agonist	ssDAF-12 act	DAX1 inh-2	DAX1 conf	SF1 AF2mut Luc
Cn1c(=O)oc2cc(S(=O)(=O)N3CCC(C(=O)N4CCN(c5ccccc5)CC4)CC3)ccc21	–	–	–	–	–	·	·
CCOC(=O)c1csc(NC(=O)C2=COCCO2)n1	–	–	–	–	7.0	9.0	7.1
COc1cc(CCCN2C(=S)NC[C@H]2Cc2ccc(O)cc2)cc(OC)c1OC	–	–	–	–	–	·	·
CC1CCN(c2ccc(-c3cccc(NC(=O)c4ccco4)c3)nn2)CC1	–	–	–	–	8.0	10.8	3.4
Cc1ccc(NC(=O)c2sccc2C)nc1	11	–	–	–	9.7	9.2	7.2
O=S1(=O)N[C@H](Cc2ccccc2)COc2cc(N3CCOCC3)ccc21	–	·	–	–	–	·	·
N#C/C(=N\Nc1ccc([N+](=O)[O-])cc1)C(=N)N1CCOCC1	–	–	–	–	–	·	·
CCOC(=O)[C@]12CCCCC/C=C\1N(Cc1ccc(OC)cc1)C(=O)[C@H]2CC(=O)NCCCOC	–	·	–	–	5.2	–	–
CN1CCN(c2ccc(NC(=O)c3ccc4ccccc4c3)cc2)CC1	–	–	–	–	8.2	10	–
NC(=O)CSc1nc(N)c2c3c(sc2n1)CCCCC3	–	–	–	–	–	·	·
COc1ccc(C(=O)Nc2ccc(N3CCN(C)CC3)cc2)cc1	–	–	–	–	–	·	·
Fc1cccc(F)c1CSc1nc2ccccc2[nH]1	12	–	–	–	5.1	16	7.8
CCOC(=O)c1ccc(NC(=O)CN2C(=O)CN(C(C)=O)C2=S)cc1	–	–	–	–	–	·	·
COc1ccc(C(CNC(=O)c2cccc(S(=O)(=O)N3CCCC3)c2)N2CCCC2)cc1 (stereo unspecified)	–	–	–	–	5.6	–	–
CCN(CC(=O)Nc1ccc2c(c1)OCCO2)C(=O)c1ccc(C(F)(F)F)cc1	–	–	–	–	5.2	5.9	3.0
O=C(Nc1nnc(SCc2ccccc2)s1)C1=COCCO1	–	–	–	–	–	·	·
COc1ccc(CCNC(=O)c2cccn2C)cc1	–	–	–	–	6.3	7.8	6.5
COc1cccc(CCNS(=O)(=O)c2c(C)n[nH]c2C)c1	–	·	–	–	–	·	·
Cc1cc(F)ccc1-c1cc(C(=O)Nc2ccc(F)cc2)[nH]n1	12	·	–	–	9.6	11	5.6
NS(=O)(=O)c1ccc(CNC(=O)c2ccc3c(c2)OCO3)cc1	–	–	–	–	–	·	·
CCc1cccc2c(C(=O)CN3C(=O)NC4(CCCCCC4)C3=O)c[nH]c12	–	–	–	–	13	10	–
NC(=O)C1CCCN(C(=O)c2ccc(-c3cccc(Cl)c3Cl)o2)C1 (stereo unspecified)	–	–	–	–	5.6	9.2	4.8
OC[C@H]1O[C@@H](c2nc(-c3ccc(Br)cc3)no2)C[C@@H]1O	11.6	·	5.8	–	4.8	6.0	4.9
CC1CCCC(NC(=O)/C=C/c2c(F)cccc2Cl)C1C (stereo unspecified)	–	–	–	–	–	·	·
CC(C)(C)C1=CC(=Nc2ccccc2N)C=C(C(C)(C)C)C1=O	12.9	–	–	2.9	4.6	–	–
O=C(Cn1nnc(-c2ccc3c(c2)OCO3)n1)Nc1ccccc1C(=O)O	–	–	–	–	4.9	–	3.1
O=C(NCCc1ccccc1)c1noc2c1CCc1ccccc1-2	–	–	–	–	–	·	·
CC1CC(C)CN(C(=O)c2ccc3ccccc3c2)C1 (stereo unspecified)	–	–	–	–	–	·	·
